Shown are actives, neighbours in structure and some others; about 3.5% of the full set was active somewhere.
FBW7 act = activators of human E3 ligase FBW7 | Q969H0 | AlphaScreen FBW7–phospho-cyclin E peptide binding, activator screen | normalized activity (activation), % at 26.1 µM | actives 0.13% (n = 650,000) | AID 1259310; in the data active = normalized activity above about 1.9%;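 also: purified mutant Fbw7 with reduced substrate affinity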
GPR151 ag = human GPR151 activation; PathHunter beta-arrestin GPR151 cells, luminescence; actives 1% (n = 650,000); activation, % at 11.2 µM; in the data active = activation above about 4.9%;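 also: 0% = median of compound wells and 100% = cells with positive control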
Target sequence (Q8TDV0 whole entry, looked up): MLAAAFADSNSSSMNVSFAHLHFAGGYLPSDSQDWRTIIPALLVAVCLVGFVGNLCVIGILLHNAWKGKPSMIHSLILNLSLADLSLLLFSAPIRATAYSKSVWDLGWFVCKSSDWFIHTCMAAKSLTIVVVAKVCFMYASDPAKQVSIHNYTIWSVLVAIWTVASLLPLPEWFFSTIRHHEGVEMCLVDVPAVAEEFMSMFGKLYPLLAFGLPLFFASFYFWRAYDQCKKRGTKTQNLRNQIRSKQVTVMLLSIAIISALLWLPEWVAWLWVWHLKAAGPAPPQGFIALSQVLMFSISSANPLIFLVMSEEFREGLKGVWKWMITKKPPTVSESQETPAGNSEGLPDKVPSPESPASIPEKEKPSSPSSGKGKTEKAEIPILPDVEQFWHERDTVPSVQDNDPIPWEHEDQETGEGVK
TEAD-YAP block = TEAD-YAP interaction inhibition; HEK-TIYL cells, TEAD-Gal4/YAP UAS-luciferase luminescence; inhibition, % at 9.12 µM; actives 1.4% (n = 640,000); in the data active = inhibition above about 32%;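 also: 0% = median of test compound wells and 100% = reference inhibitor wells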
MITF primary = inhibitors of human MITF; O75030; AlphaScreen MITF homodimerization, bead proximity signal; inhibition, % at 2.6 µM; AID 1259374; actives 0.91% (n = 650,000); in the data active = inhibition above about 50%;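 also: 0% = vehicle wells with protein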
* hit, by the source's call.

What do the screens show for `COc1ccc2oc(-c3ccccc3)c(C(=O)O)c2c1`?
FBW7 act: 0; GPR151 ag: -2; TEAD-YAP block: 10; MITF primary: 11

Results for O=[N+]([O-])c1cccc(CN2CCC(N3CCCC3)CC2)c1 ?
FBW7 act: 0; GPR151 ag: 1; TEAD-YAP block: 2; MITF primary: 14

What do the screens show for `Cc1cc(C(=O)COC(=O)c2ccccc2O)c(C)n1Cc1cccs1`?
FBW7 act: 0; GPR151 ag: 0; TEAD-YAP block: 89*; MITF primary: -4

How did CN1CCN(NC(=O)Nc2ccccc2C(F)(F)F)CC1 do in these assays?
FBW7 act: 1; GPR151 ag: -1; TEAD-YAP block: 8; MITF primary: 8

What do the screens show for `Cc1oc(C(=O)N2c3ccccc3CC2C)cc1S(=O)(=O)N(C)C` (stereo not drawn)?
FBW7 act: 0; GPR151 ag: -4; TEAD-YAP block: 49*; MITF primary: -3

Results for Cc1ccc(C(=O)N/N=C/c2cc(Br)ccc2O)cn1 ?
FBW7 act: -1; GPR151 ag: 0; TEAD-YAP block: 50*; MITF primary: 84*

What do the screens show for `Fc1cnc(Nc2ccc(Cn3cccn3)cc2)nc1-c1cc(N2CCOCC2)cc(C(F)(F)F)c1`?
FBW7 act: 0; GPR151 ag: 2; TEAD-YAP block: 0; MITF primary: 7

What do the screens show for `CCN(C(=O)c1ccco1)c1nc2c(s1)CCc1oc(C)cc1-2`?
FBW7 act: 0; GPR151 ag: -1; TEAD-YAP block: 3; MITF primary: -2

What do the screens show for `COc1cccc(C2C(C#N)=C(N)Oc3ccc4ccccc4c32)c1` (stereo not drawn)?
FBW7 act: 0; GPR151 ag: -1; TEAD-YAP block: 50*; MITF primary: 17

What do the screens show for `O=C(O)C1Nc2c(O)cc(Cl)c([N+](=O)[O-])c2C2C=CCC12` (stereo not drawn)?
FBW7 act: 0; GPR151 ag: -1; TEAD-YAP block: -6; MITF primary: 108*

How did N/C(=N\c1nc(C(F)(F)F)cc(=O)[nH]1)Nc1ccc(I)cc1 do in these assays?
FBW7 act: 0; GPR151 ag: -1; TEAD-YAP block: 45*; MITF primary: -6

What do the screens show for `CN(C)c1ccc(C(=O)N2N=C(C(F)F)CC2(O)C(F)F)cc1` (stereo not drawn)?
FBW7 act: 0; GPR151 ag: -1; TEAD-YAP block: -6; MITF primary: -1

How did CC(C)(C)c1ccc(-c2nc3cc(NC(=O)c4ccc(-c5cccc([N+](=O)[O-])c5)o4)ccc3o2)cc1 do in these assays?
FBW7 act: 0; GPR151 ag: 1; TEAD-YAP block: 34*; MITF primary: -13

What do the screens show for `FC(F)(F)c1ccccc1CN1CCC(N2CCCCC2)CC1`?
FBW7 act: 0; GPR151 ag: 1; TEAD-YAP block: 19; MITF primary: -6

How did CC1(C)CC(=O)C2=C(C1)OC1=C(C(=O)CC(C)(C)C1)C2c1cccs1 do in these assays?
FBW7 act: 0; GPR151 ag: 2; TEAD-YAP block: 1; MITF primary: -5

How did CCOc1ccccc1N(CC(=O)N1CCC(Cc2ccccc2)CC1)S(=O)(=O)c1ccccc1 do in these assays?
FBW7 act: 0; GPR151 ag: 0; TEAD-YAP block: 3; MITF primary: 15

How did O=C(Nc1ccccc1)c1ccc(F)c(S(=O)(=O)N2CCOCC2)c1 do in these assays?
FBW7 act: 0; GPR151 ag: -1; TEAD-YAP block: -9; MITF primary: -179

What do the screens show for `COCc1c(C(=O)N/N=C/c2cccc(OC)c2O)nnn1-c1nonc1N`?
FBW7 act: 0; GPR151 ag: 0; TEAD-YAP block: 73*; MITF primary: 61*

How did Oc1c(C(c2ccc(F)cc2)N2CCCC2)ccc2cccnc12 (stereo not drawn) do in these assays?
FBW7 act: -2; GPR151 ag: -1; TEAD-YAP block: 80*; MITF primary: 11

How did CSc1sccc1/C=N/Nc1ccc([N+](=O)[O-])cc1 do in these assays?
FBW7 act: 2.1*; GPR151 ag: -1; TEAD-YAP block: -19; MITF primary: 11

What do the screens show for `CSc1ccc(NC(=O)Nc2cccn(Cc3ccc(C)cc3)c2=O)cc1`?
FBW7 act: 0; GPR151 ag: 0; TEAD-YAP block: 33*; MITF primary: -4

How did Cc1ccc(CN2C(=O)C(=O)c3cc([N+](=O)[O-])ccc32)cc1 do in these assays?
FBW7 act: 0; GPR151 ag: 0; TEAD-YAP block: 66*; MITF primary: 3

What do the screens show for `O=C(Cc1ccccc1)Nc1ccnn1C1CCN(C(=O)C2CCOC2)CC1` (stereo not drawn)?
FBW7 act: 0; GPR151 ag: 1; TEAD-YAP block: -16; MITF primary: 13

Results for CCOc1cc(/C=C(/C#N)C(=O)Nc2ccc(O)cc2)cc(Br)c1O ?
FBW7 act: 0; GPR151 ag: -1; TEAD-YAP block: 56*; MITF primary: -9

What do the screens show for `OCCN1CCN(C(c2cccs2)c2ccc3cccnc3c2O)CC1` (stereo not drawn)?
FBW7 act: 0; GPR151 ag: 1; TEAD-YAP block: 87*; MITF primary: 26

Results for COC(=O)CNC(=O)c1ccc(S(=O)(=O)N2CCCCC2)cc1 ?
FBW7 act: 0; GPR151 ag: 3; TEAD-YAP block: 4; MITF primary: -2

How did Cc1ccc(-c2cc(C(F)(F)F)n3nc(C(=O)Nc4cc(C(F)(F)F)ccc4Cl)cc3n2)cc1 do in these assays?
FBW7 act: 0; GPR151 ag: 0; TEAD-YAP block: 11; MITF primary: 14

What do the screens show for `CC(C)n1cnc2c(NCc3cccnc3)nc(N3CCCC3CO)nc21` (stereo not drawn)?
FBW7 act: 0; GPR151 ag: -1; TEAD-YAP block: 33*; MITF primary: -3

What do the screens show for `COc1ccc(C2Nc3ccccc3C(=O)N2c2ccc3ccccc3c2)cc1` (stereo not drawn)?
FBW7 act: 0; GPR151 ag: -6; TEAD-YAP block: 64*; MITF primary: -5

What do the screens show for `CC1=CC(C)(C)N2C(=O)C(=O)c3cc(OC(=O)COc4ccccc4)cc1c32`?
FBW7 act: 0; GPR151 ag: -1; TEAD-YAP block: 62*; MITF primary: 10

Results for CC(C)CC(=O)Nc1ccc(S(=O)(=O)N2CCC(c3nc4ccccc4[nH]3)CC2)cc1 ?
FBW7 act: 0; GPR151 ag: 1; TEAD-YAP block: 34*; MITF primary: 20

Results for COc1c(I)cc(Br)cc1/C=N/NC(=O)CC#N ?
FBW7 act: 0; GPR151 ag: -1; TEAD-YAP block: 1; MITF primary: 3

Results for COc1cc(C2C(C#N)=C(N)Oc3c2ccc2ccccc32)cc(Br)c1O (stereo not drawn) ?
FBW7 act: 0; GPR151 ag: -1; TEAD-YAP block: 64*; MITF primary: 10

How did CC(C)CC(=O)Nc1ccc(-c2nc3cccnc3s2)cc1 do in these assays?
FBW7 act: 0; GPR151 ag: -3; TEAD-YAP block: 54*; MITF primary: 16

Assay outcomes as filed in PubChem BioAssay.
